# This is a sample that favours compounds with a hit; in the whole collection about 4.1% have one here.
# ABHD5-PLIN5 inh – blocks binding of human ABHD5 to perilipin-5. inhibition, % at 4 µM. hit rate 0.78% among 360,000. Q00G26+Q8WTS1. AID 602281. Split G. princeps luciferase complementation, luminescence, 4 h;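 active = inhibition above the mean inhibition across every tested compound plus 3 SD, cut at about 22% in these data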;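 also: 0% = DMSO only wells and the 100% control is not disclosed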
# PRMT1 FP inh – PRMT1 (human) inhibition, primary screen | Q99873 | recombinant PRMT1, activity-based probe fluorescence polarization | inhibition, % at 2.79 µM | hit rate 1.3% among 370,000 | AID 652257;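 active = inhibition above about 21% made by adding two undisclosed values, limit read from the data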
# UHRF1 binding – human UHRF1 methylated DNA binding inhibitors; inhibition, % at 4.4 µM; Q96T88; UHRF1 binding to methylated oligo, TR-FRET; AID 687016; hit rate 0.75% among 370,000; in the data active = inhibition above about 21%;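 also: UHRF1 SRA domain binding a hemimethylated CpG hairpin DNA probe; 0% = median of test compound wells and 100% = reference inhibitor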
# MBD2 DNA inh – MBD2-methylated oligo binding inhibition | Q9UBB5 | inhibition, % at 4.4 µM | hit rate 0.31% among 370,000 | AID 686964 | TR-FRET, MBD2 binding to methylated oligonucleotide; in the data active = inhibition above about 13%
# LEDGF integ inh – blocks HIV-1 LEDGF/p75-dependent DNA integration. TR-FRET IN-LEDGF/p75 DNA integration, Eu/Cy5. inhibition, % at 3.7 µM. hit rate 0.64% among 370,000;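 active = inhibition above the screen-wide mean plus 3 SD, cut at about 13% in these data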;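 also: signal is the Cy5 over europium emission ratio at 671 and 618 nm; 0% = plate median of compound wells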
# rCAG binder – binds r(CAG) RNA repeats; r(CAG) RNA repeat, TO-PRO-1 dye displacement fluorescence; inhibition, % at 3 µM; hit rate 1.3% among 370,000; AID 651821;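 active = inhibition above the plate cutoff, the mean of all test compounds on that plate plus 3 SD, cut at about 35% in these data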;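 also: 0% = DMSO alone and 100% = 100 µM mitoxantrone as full dye displacement; higher means more dye released from RNA so lower well fluorescence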
# ABHD5 PLIN5 conf – confirmation of human ABHD5-PLIN5 interaction inhibitors | hit rate 67% among 2,200 | shares compounds with ABHD5-PLIN5 inh | inhibition, % at 4 µM | AID 651612 | biochemical ABHD5-PLIN5 interaction, luminescence; in the data active = inhibition above about 23%;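 also: 0% = DMSO vehicle wells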
# HNF4 counter – counter-screen for ABHD5-PLIN5 inhibitors: HNF4 split-luciferase. shares compounds with ABHD5-PLIN5 inh. HNF4 dimerization, luminescence, biochemical. inhibition, % at 4 µM. hit rate 77% among 2,200. AID 651674;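 active = mean inhibition across replicate wells exceeding the computed hit threshold, cut at about 13% in these data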;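 also: light from luciferase halves that rejoin when HNF4 fusion proteins dimerize; 0% = DMSO only wells and the 100% control is not given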
# Target sequence (P41235 whole entry, looked up, the tested form may be a part): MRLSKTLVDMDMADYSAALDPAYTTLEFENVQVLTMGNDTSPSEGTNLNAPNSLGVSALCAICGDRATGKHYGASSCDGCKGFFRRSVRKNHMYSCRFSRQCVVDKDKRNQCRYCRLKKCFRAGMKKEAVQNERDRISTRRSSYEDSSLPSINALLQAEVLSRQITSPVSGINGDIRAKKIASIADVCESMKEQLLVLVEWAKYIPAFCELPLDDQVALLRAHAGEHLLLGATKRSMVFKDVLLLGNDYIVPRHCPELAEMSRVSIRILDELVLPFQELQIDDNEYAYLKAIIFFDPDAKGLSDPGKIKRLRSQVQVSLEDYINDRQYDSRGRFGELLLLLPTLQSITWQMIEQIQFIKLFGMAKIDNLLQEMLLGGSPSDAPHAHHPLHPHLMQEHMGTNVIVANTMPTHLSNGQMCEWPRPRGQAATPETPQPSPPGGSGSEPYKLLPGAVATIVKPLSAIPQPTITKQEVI
# PRMT1 inh conf – PRMT1 (human) inhibition, FP confirmation. inhibition, % at 2.79 µM. recombinant His-PRMT1, activity-based probe fluorescence polarization. shares compounds with PRMT1 FP inh. hit rate 42% among 3,300;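 active = mean inhibition across replicates above the hit cutoff derived for the earlier primary screen, cut at about 22% in these data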
# The depositor's hits bear a star; / = no result shown.
SMILES,ABHD5-PLIN5 inh,PRMT1 FP inh,UHRF1 binding,MBD2 DNA inh,LEDGF integ inh,rCAG binder,ABHD5 PLIN5 conf,HNF4 counter,PRMT1 inh conf
Cc1ccc(-c2nc3cnccn3c2Nc2c(C)cccc2C)o1,38*,79*,-3,0,3,8,30*,94*,11
CN1CC=C2C(C#N)=C(N)C(C#N)(C#N)C(c3ccsc3)C2C1 (configuration not stated),-6,17,-7,-9,-1,-17,/,/,/
Cc1ccc(C2CC(c3ccccc3)=NN2C(=S)Nc2ccccc2)o1 (configuration not stated),42*,51*,-6,-1,-4,6,5,3,0
CCN(CC)c1c([N+](=O)[O-])c(=O)n(C)c2ccccc12,-2,0,1,4,-5,3,/,/,/
Cc1c(C(=O)OCC(C)C)[nH]c2c1C(=O)CC(c1ccco1)C2 (configuration not stated),28*,31*,4,6,5,23,6,8,9
COc1ccc(NC(=O)CSc2c3c(nc4ccccc24)CCCC3)c(OC)c1,25*,26*,3,3,-7,1,29*,44*,26*
Cc1cc(S(=O)(=O)c2ccc(Cl)cc2)nc(S(=O)(=O)c2ccc(Cl)cc2)c1C#N,79*,60*,-1,8,1,18,95*,105*,48*
CCOC(=O)C1=CC[C@@H](c2ccccc2)N(S(=O)(=O)c2ccc(C)cc2)[C@H]1C#N,58*,27*,-2,-6,-1,3,30*,65*,22*
CC(C)(C)NC(=O)C(c1ccncc1)n1c(=O)c(-c2ccccc2)nc2ccccc21 (configuration not stated),10,1,2,-1,-4,2,/,/,/
COc1ccc(Cc2ccccc2C(=O)O)cc1,4,-1,3,2,3,2,/,/,/
COC(=O)C(CC(=O)c1ccc(Br)cc1)n1nc(C)cc1C (configuration not stated),37*,77*,0,5,-7,-3,11,52*,7
CN1C(=O)c2cc(NS(=O)(=O)c3ccc(F)cc3)ccc2OC[C@H]2O[C@@H](CC(=O)NCC(F)(F)F)CC[C@@H]21,/,-3,5,9,4,1,/,/,/
Cc1ccc(/C=C/C(=O)NCc2ccc(S(N)(=O)=O)cc2)o1,47*,42*,1,-4,0,21,46*,57*,81*
O=C1C(O)=CC(=C(c2ccccc2)c2ccccc2)c2ccccc21,97*,42*,-3,-1,11,7,18,88*,7
CN1OC[C@@H]2CN(C(=S)Nc3cc(C(F)(F)F)cc(C(F)(F)F)c3)[C@H](c3ccccc3Br)C[C@@H]21,/,7,3,5,-3,-1,/,/,/
C=C1C(=O)C23C(O)C1CCC2C12COC3(O)C(O)C1C(C)(C)CCC2O (configuration not stated),96*,29*,-1,-7,1,-1,88*,106*,41*
C[C@@H]1/C=C/CC(=O)N2[C@H](CC(=O)N[C@@H]1c1ccccc1)C[C@@H](C)[C@H]2c1ccccc1,/,8,-1,3,-1,4,/,/,/
COc1cc(N=c2ssnc2Cl)cc(OC)c1OC,61*,97*,-10,5,4,3,68*,103*,90*
CCOc1ccc2[nH]c(=O)c(CN(Cc3ccco3)C(=O)c3ccc(Br)cc3)cc2c1,30*,36*,2,0,7,11,89*,92*,0
C=C[C@]1(C)C=C2C(=O)[C@@]3(O)OC(=O)[C@@]4(CCCC(C)(C)[C@H]34)[C@@]2(O)CC1,72*,61*,-2,-6,-9,8,61*,81*,6
Cc1cc(C)c(C#N)c(N2CCN(Cc3ccc4c(c3)OCO4)CC2)n1,0,4,5,0,-4,-2,/,/,/

# Source: PubChem BioAssay (The Scripps Research Institute Molecular Screening Center)
